Test results reported in PMC7819943, “Rice protein-binding microarrays: a tool to detect cis-acting elements near promoter regions in rice”.
In all, about 68,000 sequences were measured (“fluorescence intensity (a.u.)”: median about 9,100, highest 2% from about 16,000 on). The sample as a whole holds a higher share of the highest values than the screen did.

Biological target: OsWRKY34 (Oryza sativa, UniProt Q0JBA9 1-250)
Test: protein-binding microarray (RPBM); PBS, 2% BSA, 51.3 ng/ul salmon testes DNA, 50 uM zinc acetate, 200 nM TF, 25 C, 1 h; high values mean tight binding
Conditions: protein: recombinant; tags: N-terminal polyhistidine and DsRed monomer fusion (pET32a); label: CyDye5-dUTP incorporated in the synthesized complementary strand; 3' TTTTT single-stranded linker to array surface; dsDNA, one strand shown
Procedure, shortened: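 The binding signal is fluorescence intensity per feature, in arbitrary units, read on an Axon 4000B scanner. Polyhistidine- and DsRed-tagged transcription factors (N-terminal fusions) from E. coli BL21-CodonPlus were purified on Ni–NTA and applied at 200 nM for 1 h at 25 °C to a double-stranded, BSA-blocked custom Agilent array in buffer with 50 µM zinc acetate.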

Sequence of OsWRKY34 (Q0JBA9 entry or part of it): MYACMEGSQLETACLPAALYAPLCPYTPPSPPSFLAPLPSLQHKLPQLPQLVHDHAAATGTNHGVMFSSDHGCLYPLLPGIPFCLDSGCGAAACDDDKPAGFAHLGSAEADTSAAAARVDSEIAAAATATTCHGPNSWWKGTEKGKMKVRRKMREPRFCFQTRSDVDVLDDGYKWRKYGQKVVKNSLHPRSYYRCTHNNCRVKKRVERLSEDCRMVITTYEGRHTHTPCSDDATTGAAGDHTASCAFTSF

Going from “CTTCGGTGTACTTTTTTCTTTTCTAGTTCCTGGTTCTAATCGGAGTCACCTAGTGCAG” to “TTAATTACTTCCTTTTCTTTTCTTTTCTTTTCCTTTTTTTCGGAGTCACCTAGTGCAG”, the binding signal falls from 18000 fluorescence intensity (a.u.) to 8110 fluorescence intensity (a.u.).

Compared with “TGGTTGTGTTCTTGTTGGCTTATACCTTTTTTATGTTTTGCGGAGTCACCTAGTGCAG”, “ACTTTGTTTACACGGTGGTTCTCTCCTTTTCTTCTTCTCACGGAGTCACCTAGTGCAG” is lower in binding signal: 9260 fluorescence intensity (a.u.) for the first, 8480 fluorescence intensity (a.u.) for the second.

Compared with “GGTTCTCTTTTCTTTTCTTTTCTTTTCTCCTGGAGTTTTTCGGAGTCACCTAGTGCAG”, “GTGCGGTTTTTCTCCTGGTTCTTTTGTGTACTTTATACCACGGAGTCACCTAGTGCAG” is higher in binding signal: 9120 fluorescence intensity (a.u.) for the first, 18200 fluorescence intensity (a.u.) for the second.

First: GGCGCCGCCGTCGTCCTGCTGCTTCCGCCGCCGCGTCTTCCGGAGTCACCTAGTGCAG
Second: CTGCACATGATTTCAATCTACTATGGACATTCTCACTCTCCGGAGTCACCTAGTGCAG
The binding signal of the first is lower: 11000 fluorescence intensity (a.u.) for the first, 12100 fluorescence intensity (a.u.) for the second.

First: CACCTGCCTCCTCCTACCACCAGCCGCCGCCGACGACTAACGGAGTCACCTAGTGCAG
Second: CGCGGGTGGTCTGGTCTCTCTCTCGTATCGTATCGTATCACGGAGTCACCTAGTGCAG
The binding signal of the first is lower: 8550 fluorescence intensity (a.u.) for the first, 16700 fluorescence intensity (a.u.) for the second.

Compared with “CGCTTCCATCTCTCTCTGTCTCTCTTCTTTTTGACCTCTTCGGAGTCACCTAGTGCAG”, “TGCTCTCTCTCGTGTGGTCTGGTCCGCGCGCTCGTGTATACGGAGTCACCTAGTGCAG” is lower in binding signal: 11900 fluorescence intensity (a.u.) for the first, 9150 fluorescence intensity (a.u.) for the second.

First: CGACGGGCGGGTGTGGGGATTCGCGGCCTTGAGGGTTCGTCGGAGTCACCTAGTGCAG
Second: GGGGAGGGAAGGGATGGATCGGATGCGGGTTCGGGCGGTTCGGAGTCACCTAGTGCAG
The binding signal of the first is higher: 9660 fluorescence intensity (a.u.) for the first, 8910 fluorescence intensity (a.u.) for the second.

Compared with “CGGGCGGGGCGGGGCGGGTTCGCTCGTCGGATGTGTGGATCGGAGTCACCTAGTGCAG”, “CCGCTGTCGTCGTCTCGTCTCTGTGTGTGTGTCTCCATCACGGAGTCACCTAGTGCAG” is lower in binding signal: 23900 fluorescence intensity (a.u.) for the first, 8280 fluorescence intensity (a.u.) for the second.

First: CGCGCCATCTCCATGTCATCGTCGTCGTCTGTGTCCCCTTCGGAGTCACCTAGTGCAG
Second: TCCATCATCGTCGTCTCTGTGTGTGTCTGTGTGTGTGTGTCGGAGTCACCTAGTGCAG
The binding signal of the first is lower: 10700 fluorescence intensity (a.u.) for the first, 17900 fluorescence intensity (a.u.) for the second.

Going from “CTCTCTCCAATCTCCATCTCTCTGTCTGATTTGTAATCTTCGGAGTCACCTAGTGCAG” to “TACCTCTCTTCTCTTCTCCAATCTCTATCTATGTCTTCTTCGGAGTCACCTAGTGCAG”, the binding signal falls from 16500 fluorescence intensity (a.u.) to 8640 fluorescence intensity (a.u.).

Going from “TCTCTCTGGGAGGTCTCGCGGAAGGTGGTGGGGTTGGGCCCGGAGTCACCTAGTGCAG” to “TTTGGTTGCTTGCCTTCTTTATCGGCAAAATTTGCTATAGCGGAGTCACCTAGTGCAG”, the binding signal falls from 11500 fluorescence intensity (a.u.) to 8970 fluorescence intensity (a.u.).

Going from “ATTTAGGGAAATTATAACCATGCCACTCTGTCGTGTTTTCCGGAGTCACCTAGTGCAG” to “AGATAGTGGTGGTGGTCTGTGCATCGTTGACTTGATCATGCGGAGTCACCTAGTGCAG”, the binding signal rises from 9180 fluorescence intensity (a.u.) to 10900 fluorescence intensity (a.u.).

Going from “GGTCCCGTTCCGATCCTCACTCGGTCACTCATCTTTCCTTCGGAGTCACCTAGTGCAG” to “AAATTATAACGAGGGGTGAGGGGCTAAGAACCTATTTTCGCGGAGTCACCTAGTGCAG”, the binding signal rises from 8730 fluorescence intensity (a.u.) to 9700 fluorescence intensity (a.u.).

First: CCCATCACCACTCTGCCCACATCCCGGCGTCGCTTCGTGTCGGAGTCACCTAGTGCAG
Second: TTCGTTCCGATTCTTTTTTTTTCATTTGCTATGCATCTTCCGGAGTCACCTAGTGCAG
The binding signal of the first is lower: 9120 fluorescence intensity (a.u.) for the first, 11000 fluorescence intensity (a.u.) for the second.

Compared with “GTCCTATCGCGTAGCCCACACTCCACCCTATCGCGCCTTCCGGAGTCACCTAGTGCAG”, “CGCCCCTCCCCTTTGGCGCCGCCGCGCCTGCGTTGACCCTCGGAGTCACCTAGTGCAG” is lower in binding signal: 11500 fluorescence intensity (a.u.) for the first, 8230 fluorescence intensity (a.u.) for the second.

Going from “TCCAATCTGTGCTGCCTTTATATTAGTTCCACCAAGAAGACGGAGTCACCTAGTGCAG” to “GACCTTTACTTTTTCATCCTACCTAAATGCATATTCCAATCGGAGTCACCTAGTGCAG”, the binding signal falls from 9380 fluorescence intensity (a.u.) to 9320 fluorescence intensity (a.u.).

First: ACTATTTGGATATCCCATTCCAACGCCATTGCCCTCTGTTCGGAGTCACCTAGTGCAG
Second: GCGGGGTTCGTGGTGTGTGCGTGTGCGTCTCTCTCTGTCTCGGAGTCACCTAGTGCAG
The binding signal of the first is lower: 8280 fluorescence intensity (a.u.) for the first, 21100 fluorescence intensity (a.u.) for the second.

Going from “GTTCTCGTCGTTCGTGTTCTTCTGCTTCGGTTTCGTGGTGCGGAGTCACCTAGTGCAG” to “CTCTCTCGCTTCTTCTCTGTGTGTGTGTTGCGTGGTGGGGCGGAGTCACCTAGTGCAG”, the binding signal rises from 11900 fluorescence intensity (a.u.) to 23800 fluorescence intensity (a.u.).

First: TGGGAGTGTTGTTATTCTCGTGCGCGTTGTGGTTAGTGGGCGGAGTCACCTAGTGCAG
Second: TTTCCGTTCCTTTCTTTCCTTCTCGCGTTTGCGTGGTGGGCGGAGTCACCTAGTGCAG
The binding signal of the first is lower: 9630 fluorescence intensity (a.u.) for the first, 10500 fluorescence intensity (a.u.) for the second.

First: TGGCGTGGTCTCGTCTCTTCGTCTTCGGGTGTGCTCACCGCGGAGTCACCTAGTGCAG
Second: ATCTGTAGTCCGTTGCTCTTCTCTCTCATATTTTATCTCGCGGAGTCACCTAGTGCAG
The binding signal of the first is lower: 9650 fluorescence intensity (a.u.) for the first, 11700 fluorescence intensity (a.u.) for the second.

First: TGTGTGTATGCGTTTATAGGAGTAACTGTGTGTGCGTTTACGGAGTCACCTAGTGCAG
Second: CGCCTCCGCCTCCGTCGACTCCGCGCCTCCGCCGCCACCCCGGAGTCACCTAGTGCAG
The binding signal of the first is lower: 8150 fluorescence intensity (a.u.) for the first, 15100 fluorescence intensity (a.u.) for the second.

Going from “TCCAGCTGCTTGCTTCTCTCTCTCTCTTCTCTTGAGCATCCGGAGTCACCTAGTGCAG” to “ATGGGAGGTGGGTGGTACCGTGGTGGTGGTCGCAGATCTGCGGAGTCACCTAGTGCAG”, the binding signal rises from 9650 fluorescence intensity (a.u.) to 27200 fluorescence intensity (a.u.).

First: TCGTGCGTGCGTGAGGGAGGTCGTGGTGGTGGTGGTGGTGCGGAGTCACCTAGTGCAG
Second: CGGAGGCGAGTGGGTGGGTGGTGGTCCAGTGCGGTGGTGCCGGAGTCACCTAGTGCAG
The binding signal of the first is lower: 9020 fluorescence intensity (a.u.) for the first, 9800 fluorescence intensity (a.u.) for the second.

First: AGTGGGTGGTGGTGGTGGTGGTGGTGCGAGGCCGTCGCTGCGGAGTCACCTAGTGCAG
Second: AATCTCCGTGGCGAGGGTGGGGTCGGAGGTGGTCATGTCGCGGAGTCACCTAGTGCAG
The binding signal of the first is higher: 20500 fluorescence intensity (a.u.) for the first, 9290 fluorescence intensity (a.u.) for the second.

Compared with “GGGGACGCAGGAGGAGGTGGGTGGGTCGAGCTCGCTTGCGCGGAGTCACCTAGTGCAG”, “CGCTTGATCTGGGGTGGGGTCGCGAGTGGTGGAGGAGGTGCGGAGTCACCTAGTGCAG” is higher in binding signal: 15400 fluorescence intensity (a.u.) for the first, 16600 fluorescence intensity (a.u.) for the second.

Going from “GGAGGAGGTGGAGGCGCTGCTGGTGGTGGAGGCCGTGGTGCGGAGTCACCTAGTGCAG” to “TCTGCCTTGAAGTGGTACCGTGGGTGGGAGGGTAGTTATGCGGAGTCACCTAGTGCAG”, the binding signal rises from 8020 fluorescence intensity (a.u.) to 11500 fluorescence intensity (a.u.).

Going from “TGTGTGAGATTTTTGCATGTTTTTGTTGTGTTTGTTCATACGGAGTCACCTAGTGCAG” to “TCTGGTTCCATTTTCCACGCACAGGAGAGTGATTACTTTTCGGAGTCACCTAGTGCAG”, the binding signal rises from 8580 fluorescence intensity (a.u.) to 11200 fluorescence intensity (a.u.).
